PubChem BioAssay (NCI)
The panel holds about 79,000 compounds, 15% with a hit somewhere; the sample as a whole holds those more often. Activity calls are given as the source filed them. Cut-off read from the data, not from the text of the source: active = growth inhibition above about 70%; inactive = the rest.

Assays:
[1] = NCI Yeast Anticancer Drug Screen. Data for the rad14 strain (AID 159);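 note: 0% = growth of vehicle-treated control cultures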; details: S. cerevisiae rad14 strain growth inhibition, stronger effect = higher value
Procedure, shortened: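 Inhibition of growth is reported for a repair-deficient yeast mutant following compound treatment, calculated relative to cultures that received vehicle.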

[2] = NCI Yeast Anticancer Drug Screen. Data for the sgs1 mgt1 strain (AID 161);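 note: 0% = growth of cultures given vehicle only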; details: S. cerevisiae sgs1 mgt1 strain, stronger effect = higher value
Procedure, shortened: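 Test agents were incubated with a DNA-repair-mutant yeast strain. Growth was then read and compared against vehicle-treated controls.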

[3] = NCI Yeast Anticancer Drug Screen. Data for the CLN2oe strain (AID 163);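 note: 0% = growth of vehicle-only control cultures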; details: S. cerevisiae CLN2oe strain, stronger effect = higher value
Procedure, shortened: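 First, the altered yeast strain was treated with each compound; second, its growth was measured; finally, inhibition was derived by comparison with vehicle controls.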

[4] = NCI Yeast Anticancer Drug Screen. Data for the cln2 rad14 strain (AID 165);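 note: 0% = growth equal to vehicle treated cultures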; details: S. cerevisiae cln2 rad14 strain, stronger effect = higher value
Procedure, shortened: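 Test compounds were added to cln2 rad14 yeast cultures; inhibition of growth was then determined by comparison with vehicle treatment.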

[5] = NCI Yeast Anticancer Drug Screen. Data for the bub3 strain (AID 167); details: S. cerevisiae bub3 mutant strain, stronger effect = higher value
Procedure, shortened: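 Mutant yeast screening strain plus compound; vehicle-treated cultures serve as the 0% inhibition reference.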

[6] = NCI Yeast Anticancer Drug Screen. Data for the wt2 strain (AID 169); details: S. cerevisiae wt2 strain growth inhibition, stronger effect = higher value
Procedure, shortened: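 The panel's yeast strains carry defined changes in DNA repair or cell cycle genes. Each strain is grown with compound, and growth loss is scored relative to vehicle.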

[7] = NCI Yeast Anticancer Drug Screen. Data for the mlh1 strain (AID 171);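 note: 0% = growth of vehicle-treated control cultures of the same strain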; details: S. cerevisiae mlh1 strain growth inhibition, stronger effect = higher value
Procedure, shortened: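 Inhibition values reflect reduced yeast growth in the presence of compound, referenced to vehicle controls, using a strain chosen for its alteration in DNA repair or cell cycle control.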

[8] = NCI Yeast Anticancer Drug Screen. Data for the sgs1 strain (AID 173);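 note: 0% = growth of vehicle-only control cultures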; details: S. cerevisiae sgs1 mutant, stronger effect = higher value
Procedure, shortened: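 Vehicle-treated cultures served as reference for growth inhibition of a yeast strain altered in DNA damage repair or cell cycle control after compound exposure.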

[9] = NCI Yeast Anticancer Drug Screen. Data for the mlh1 rad18 strain (AID 175); details: S. cerevisiae mlh1 rad18 strain growth inhibition, stronger effect = higher value
Procedure, shortened: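 Inhibition values reflect reduced growth of mutant yeast versus vehicle-treated controls following compound exposure; the mutations affect DNA damage repair.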

[10] = NCI Yeast Anticancer Drug Screen. Data for the rad18 strain (AID 177); details: S. cerevisiae rad18 mutant growth inhibition, stronger effect = higher value
Procedure, shortened: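 Steps: expose repair-mutant yeast to compound; measure growth; express as inhibition relative to vehicle control.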

[11] = NCI Yeast Anticancer Drug Screen. Data for the rad52 strain (AID 147);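 note: 0% = growth of vehicle-treated control cultures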; details: S. cerevisiae rad52 mutant growth inhibition, stronger effect = higher value
Procedure, shortened: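 Inhibition of yeast growth, referenced to vehicle controls, was the measured output for a strain with defective DNA damage repair.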

[12] = NCI Yeast Anticancer Drug Screen. Data for the wt1 strain (AID 149);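 note: 0% = growth of vehicle-treated wt1 cultures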; details: S. cerevisiae wt1 strain (SPY 50644) growth inhibition, stronger effect = higher value
Procedure, shortened: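 Each compound is tested on wt1 yeast and the loss of growth versus vehicle gives the inhibition value.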

[13] = NCI Yeast Anticancer Drug Screen. Data for the rad50EPP+ strain (AID 151);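 note: 0% = growth of vehicle-treated control cultures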; details: S. cerevisiae rad50 mutant strain, stronger effect = higher value
Procedure, shortened: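 Genetically defined yeast (rad50EPP+, DNA damage repair alteration) is grown with compound, and inhibition of growth is expressed relative to vehicle-treated controls.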

[14] = NCI Yeast Anticancer Drug Screen. Data for the mgt1 strain (AID 153); details: S. cerevisiae mgt1 mutant growth inhibition, stronger effect = higher value
Procedure, shortened: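 In the mgt1 strain, test compounds were added and growth inhibition was determined relative to vehicle-treated controls.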

[15] = NCI Yeast Anticancer Drug Screen. Data for the rad50 strain (AID 155);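 note: 0% = growth of vehicle-only cultures of the same strain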; details: S. cerevisiae rad50 strain growth inhibition, stronger effect = higher value
Procedure, shortened: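 Vehicle-treated cultures provide the reference for the growth inhibition reported for compound-exposed, repair-deficient yeast.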

[16] = NCI Yeast Anticancer Drug Screen. Data for the mec2-1 strain (AID 157); details: S. cerevisiae mec2-1 strain, stronger effect = higher value
Procedure, shortened: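 Each compound was tested on mec2-1 yeast, a strain altered in DNA damage repair or cell cycle control. Growth inhibition is reported relative to vehicle.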

[17] = at 5.0 µM (retest, dose inferred, filed as 0.5)
[18] = at 50.0 µM (retest, dose inferred, filed as 5.0)

Measured: growth inhibition

O=C(O)c1cc2ccccc2c2c1C(=O)c1ccccc1-2
inactive: [1]; at 11.0 µM 43% | [2]; [17] 0% | [3]; at 1.2 µM 13% | [3]; at 3.7 µM 28% | [3]; at 11.0 µM 64% | [4]; [17] 45% | [5]; at 1.2 µM -1% | [5]; at 3.7 µM 7% | [5]; [17] 14% | [5]; at 11.0 µM 56% | [6]; at 1.2 µM -1% | [6]; at 3.7 µM 11% | [6]; at 11.0 µM 49% | [7]; at 1.2 µM 9% | [7]; at 3.7 µM 14% | [7]; at 11.0 µM 59% | [8]; at 1.2 µM 18% | [8]; at 3.7 µM 28% | [8]; at 11.0 µM 69% | [9]; [17] 22% | [10]; at 1.2 µM 5% | [10]; at 3.7 µM 12% | [10]; at 11.0 µM 43%
active: [1]; at 33.0 µM 94% | [1]; at 100.0 µM 95% | [2]; [18] 94% | [2]; at 50.0 µM 92.6% | [3]; at 33.0 µM 96% | [3]; at 100.0 µM 95% | [4]; [18] 97% | [4]; at 50.0 µM 88.8% | [5]; at 33.0 µM 95% | [5]; [18] 96% | [5]; at 50.0 µM 90.8% | [5]; at 100.0 µM 94% | [6]; at 33.0 µM 96% | [6]; at 100.0 µM 95% | [7]; at 33.0 µM 95% | [7]; at 100.0 µM 95% | [8]; at 33.0 µM 95% | [8]; at 100.0 µM 96% | [9]; [18] 97% | [9]; at 50.0 µM 90% | [10]; at 33.0 µM 95% | [10]; at 100.0 µM 94%

CN(C)c1ccc2c(SCC(=O)OCC(=O)[C@@]3(O)CC[C@H]4[C@@H]5CCC6=CC(=O)C=C[C@]6(C)[C@H]5C(=O)C[C@@]43C)c3ccc(N(C)C)cc3nc2c1
active: [11]; at 33.0 µM 90% | [11]; at 100.0 µM 92% | [12]; at 33.0 µM 91% | [12]; at 100.0 µM 91% | [13]; at 100.0 µM 83% | [14]; at 33.0 µM 89% | [14]; at 100.0 µM 88% | [15]; at 11.0 µM 71% | [15]; at 33.0 µM 90% | [15]; [18] 89% | [15]; at 100.0 µM 89% | [16]; at 33.0 µM 90% | [16]; [18] 86% | [16]; at 50.0 µM 72.9% | [16]; at 100.0 µM 90% | [2]; [18] 92% | [2]; at 50.0 µM 78.7% | [3]; at 33.0 µM 89% | [3]; at 100.0 µM 89% | [4]; [18] 78% | [4]; at 50.0 µM 80.7% | [5]; at 33.0 µM 87% | [5]; [18] 95% | [5]; at 50.0 µM 72.3% | [5]; at 100.0 µM 89% | [6]; at 100.0 µM 83% | [7]; at 33.0 µM 86% | [7]; at 100.0 µM 87% | [8]; at 11.0 µM 71% | [8]; at 33.0 µM 91% | [8]; at 100.0 µM 90% | [9]; [18] 86% | [9]; at 50.0 µM 84.5% | [10]; at 11.0 µM 74% | [10]; at 33.0 µM 90% | [10]; at 100.0 µM 87%
inactive: [11]; at 1.2 µM -7% | [11]; at 3.7 µM -8% | [11]; at 11.0 µM 46% | [12]; at 1.2 µM 16% | [12]; at 3.7 µM -16% | [12]; at 11.0 µM 64% | [13]; at 1.2 µM 1% | [13]; at 3.7 µM 6% | [13]; at 11.0 µM 6% | [13]; at 33.0 µM 63% | [14]; at 1.2 µM -27% | [14]; at 3.7 µM -37% | [14]; at 11.0 µM 69% | [15]; at 1.2 µM -31% | [15]; at 3.7 µM -13% | [15]; [17] 7% | [15]; at 50.0 µM 60.2% | [16]; at 1.2 µM -10% | [16]; at 3.7 µM -5% | [16]; [17] 13% | [16]; at 11.0 µM 55% | [2]; [17] 12% | [3]; at 1.2 µM 9% | [3]; at 3.7 µM 16% | [3]; at 11.0 µM 53% | [4]; [17] 0% | [5]; at 1.2 µM -13% | [5]; at 3.7 µM -4% | [5]; [17] 22% | [5]; at 11.0 µM 55% | [6]; at 1.2 µM -89% | [6]; at 3.7 µM -74% | [6]; at 11.0 µM -15% | [6]; at 33.0 µM 67% | [7]; at 1.2 µM -15% | [7]; at 3.7 µM -30% | [7]; at 11.0 µM 46% | [8]; at 1.2 µM 2% | [8]; at 3.7 µM -18% | [9]; [17] 50% | [10]; at 1.2 µM -9% | [10]; at 3.7 µM 6%

CC(C)(C)[Si](C)(C)OCC1CCC(n2cnc3c(NC(=O)c4ccccc4)ncnc32)O1 (stereo unspecified)
inactive: [11]; at 1.2 µM -2% | [11]; at 3.7 µM -3% | [11]; at 11.0 µM -2% | [11]; at 33.0 µM -1% | [11]; at 100.0 µM -2% | [12]; at 1.2 µM 0% | [12]; at 3.7 µM 0% | [12]; at 11.0 µM 0% | [12]; at 33.0 µM 4% | [12]; at 100.0 µM -2% | [13]; at 1.2 µM -3% | [13]; at 3.7 µM -2% | [13]; at 11.0 µM 1% | [13]; at 33.0 µM 5% | [13]; at 100.0 µM 5% | [15]; at 1.2 µM 1% | [15]; at 3.7 µM -49% | [15]; [17] 0% | [15]; at 11.0 µM -28% | [15]; at 33.0 µM 2% | [15]; [18] 31% | [15]; at 100.0 µM 1% | [16]; at 1.2 µM -3% | [16]; at 3.7 µM 0% | [16]; [17] -2% | [16]; at 11.0 µM -1% | [16]; at 33.0 µM 0% | [16]; [18] 49% | [16]; at 100.0 µM 0% | [1]; at 1.2 µM -1% | [1]; at 3.7 µM -2% | [1]; at 11.0 µM 3% | [1]; at 33.0 µM 3% | [1]; at 100.0 µM 2% | [2]; [17] -1% | [2]; [18] 6% | [2]; at 50.0 µM 27.2% | [3]; at 1.2 µM -2% | [3]; at 3.7 µM 0% | [3]; at 11.0 µM 5% | [3]; at 33.0 µM -1% | [3]; at 100.0 µM -4% | [4]; [17] -4% | [4]; [18] 30% | [4]; at 50.0 µM 42.2% | [5]; at 1.2 µM 2% | [5]; at 3.7 µM 0% | [5]; [17] -2% | [5]; at 11.0 µM 1% | [5]; at 33.0 µM -2% | [5]; [18] 30% | [5]; at 50.0 µM 23.1% | [5]; at 100.0 µM -4% | [6]; at 1.2 µM -1% | [6]; at 3.7 µM 7% | [6]; at 11.0 µM -2% | [6]; at 33.0 µM 5% | [6]; at 100.0 µM -1% | [7]; at 1.2 µM 0% | [7]; at 3.7 µM -3% | [7]; at 11.0 µM -1% | [7]; at 33.0 µM -1% | [7]; at 100.0 µM -1% | [8]; at 1.2 µM -2% | [8]; at 3.7 µM -2% | [8]; at 11.0 µM 0% | [8]; at 33.0 µM 1% | [8]; at 100.0 µM 0% | [9]; [17] -5% | [9]; [18] 47% | [10]; at 1.2 µM -3% | [10]; at 3.7 µM 2% | [10]; at 11.0 µM -1% | [10]; at 33.0 µM 1% | [10]; at 100.0 µM -1%
active: [15]; at 50.0 µM 87.5% | [16]; at 50.0 µM 90% | [9]; at 50.0 µM 80.9%
